m5-HT2A agonist = mouse Htr2a agonists via beta-arrestin recruitment, primary screen, cell-based, luminescence | CHO-K1 mHTR2A beta-arrestin complementation; percent of 30 µM serotonin response | activation, % at 7.6 µM | 0.66% of 360,000 active;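 active = activation above a run cutoff, the mean activation of all tested compounds plus 3 SD, cut at about 14% in these data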;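 also: 0% = plate median of compound wells and 100% = 30 µM serotonin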
HTR5A ag ctr = HTR5A agonists in luminescence cell assay, primary screen, counter-screen for OPRM1-OPRD1 heterodimer agonist project, full-deck HTS. 0.61% of 340,000 active. 5-hydroxytryptamine receptor 5A (Homo sapiens), P47898. cell-based. activation, % at 9.3 µM. AID 504692, 2011; in the data active = activation mostly above about 9.5%, no sharp cut-off; inactive = mostly below about 7.6%;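 also: 0% = cells with vehicle only and 100% = reference agonist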
Target sequence (P47898 whole entry, looked up): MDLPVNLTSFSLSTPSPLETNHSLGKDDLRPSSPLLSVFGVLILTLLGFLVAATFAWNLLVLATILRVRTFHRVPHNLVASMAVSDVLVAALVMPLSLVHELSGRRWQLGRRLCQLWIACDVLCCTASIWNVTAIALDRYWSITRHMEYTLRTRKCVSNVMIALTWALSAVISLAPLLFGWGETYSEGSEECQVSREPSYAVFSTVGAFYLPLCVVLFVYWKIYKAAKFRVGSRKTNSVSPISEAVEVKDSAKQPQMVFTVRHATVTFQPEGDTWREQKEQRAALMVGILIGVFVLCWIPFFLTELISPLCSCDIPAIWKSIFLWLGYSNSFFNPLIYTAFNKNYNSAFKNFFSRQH
HTR5A inv ag = HTR5A inverse agonists in luminescence cell assay, primary screen, counter-screen for OPRM1-OPRD1 heterodimer inverse agonist project, full-deck HTS | HTR5A cell line, inverse agonism | inhibition, % at 9.3 µM | 0.083% of 340,000 active | AID 504634, 2011; in the data active = inhibition mostly above about 23%, no sharp cut-off; inactive = mostly below about 18%;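 also: 0% = cells with DMSO and 100% = no-cell wells with DMSO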
OPRM1-OPRD1 inv = inverse agonists of MOR-DOR heterodimerization, primary screen, cell-based, luminescence | Mu-type opioid receptor (Homo sapiens) + Delta-type opioid receptor (Homo sapiens), … | cell-based MOR-DOR heterodimer luminescence, inverse agonism | inhibition, % at 9.3 µM | 0.21% of 340,000 active | AID 504357, 2011; in the data active = inhibition above about 22%, passing the limit was not always enough;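 also: 0% = cells with DMSO and 100% = wells without cells with DMSO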
MOR-DOR ag = agonists of OPRM1-OPRD1 heterodimerization, primary screen, cell-based, luminescence. Mu-type opioid receptor (Homo sapiens) + Delta-type opioid receptor (Homo sapiens), …. 0.3% of 340,000 active. activation, % at 9.3 µM. cells. AID 504326, 2011; in the data active = activation above about 18%;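 also: 0% = vehicle-treated cells and 100% = reference agonist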
sPLA2-III inh = human group III sPLA2 inhibitors, primary screen, biochemical, QFRET, BODIPY PC-A2 liposome substrate; Group 3 secretory phospholipase A2 (Homo sapiens), Q9NZ20; QFRET BODIPY PC-A2 liposome hydrolysis, fluorescence; inhibition, % at 12.2 µM; 0.56% of 370,000 active;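 active = inhibition above mean plus 3 SD of compounds lying within the high and low control bounds, cut at about 19% in these data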;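 also: 0% = median of test compound wells and 100% = no enzyme DMSO wells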
* marks the source's active call; other numbers are inactive results; / = no result given. Shown are actives, neighbours in structure and some others; about 2.2% of the full set was active somewhere.

SMILES | m5-HT2A agonist | HTR5A ag ctr | HTR5A inv ag | OPRM1-OPRD1 inv | MOR-DOR ag | sPLA2-III inh
Cc1cccc(NC(=S)N=Nc2c(O)[nH]c3ccccc23)c1 | -3 | 0 | -1 | 10 | -2 | 20*
Nc1[nH]c(C(=O)c2ccccc2)c(-c2ccc3ccccc3c2)c1C(=O)NCCc1ccc(Cl)cc1 | / | / | / | / | / | 17
C=CCN1C(C(=O)OC)CN(Cc2cn(CCC3OCCO3)nn2)CCS1(=O)=O (stereo unspecified) | / | / | / | / | / | 5
Cc1cccc(-c2cccc3c4c([nH]c23)[C@@H]2C[C@H](N(C)C(=O)c3ccco3)[C@H]([C@H](C)O)CN2CC4)c1 | / | / | / | / | / | -3
CCCSc1cc(NCCOC(=O)CCC)c([N+](=O)[O-])c2nonc12 | 1 | 1 | -25 | 9 | -2 | 0
CSc1ccccc1NC(=O)COC(=O)CCC(=O)c1ccc(F)cc1 | 0 | 8.4* | -33 | 4 | -1 | 0
Cn1c(-c2ccccc2)c(C(=O)CCl)c2ccccc21 | 3 | 44* | -123 | -233 | 42* | -2
Cc1ccc(N=c2c([N+](=O)[O-])nn(-c3ccccc3)n2O)c(C)c1 | 5 | 11* | -15 | -37 | 7 | -6
CC1C(O)=C(c2nc3ccccc3[nH]2)C(=N)N1c1ccccc1 (stereo unspecified) | -5 | -1 | -14 | 10 | -2 | 23*
O=C(NCCc1ccccn1)c1ccc2c(c1)ncn2C1CCCCC1 | / | / | / | / | / | 0
CN(CCO)c1cc(N(C)CCO)c([N+](=O)[O-])cc1[N+](=O)[O-] | 2 | 12* | -4 | -1 | 0 | 1
CN(CCCOC(=O)CC1C=CCC1)C1CN(Cc2cn(Cc3ccccc3Cl)nn2)S(=O)(=O)C1 (stereo unspecified) | / | / | / | / | / | -1
CCOC(=O)CC[C@@]1(C(=O)OCC)C[C@@H](CC(=O)NCc2ccc(OC)c(OC)c2)C(=O)N2CCCC=C21 | / | / | / | / | / | -1
Cc1ccc2nc(SCC(=O)Nc3ccc(F)c([N+](=O)[O-])c3)[nH]c2c1 | -2 | 2 | -13 | -13 | 3 | -26
Cc1ccc2[nH]cc(CCNC(=O)C3CCCO3)c2c1 (stereo unspecified) | 1 | 11* | -42 | -1 | 0 | -1
COc1c(Cl)cc(Cl)cc1/C=N/NC(=O)c1nnn(-c2nonc2N)c1CN1CCC(C)CC1 | -2 | 11* | -19 | -12 | 2 | -3
CCc1nnc(SCC(=O)NC2CCCC2)nc1CC | 11 | 9.8* | -9 | 19 | -4 | 6
CCC(=O)NCc1ccc2[nH]c(C)cc2c1 | 3 | -8 | -2 | 3 | -1 | 0
CCN1C(=O)N[C@@H](c2cccc(C(F)(F)F)c2)[C@@H](C(=O)OC)[C@H]1C | -5 | 3 | -8 | 15 | -3 | 6
COc1ccc(CN(C)C(=O)c2cccc(NC(=O)CC3SC(N4CCCCC4)=NC3=O)c2)c(OC)c1 (stereo unspecified) | -3 | 11* | -29 | -25 | 5 | -19
Cc1ccc(NC(=S)NCCO)c(C)c1 | 3 | 12* | 14 | 10 | -2 | 4
Cc1ccc(-n2cc[nH]c2=S)c(C)c1 | 3 | / | / | / | / | 4
O=C(OCC#CCSc1nnc(-c2ccc(Cl)cc2)o1)c1ccc(F)cc1 | / | / | / | / | / | 3
O=C(NC1CCC1)c1ccc(C#CC2CC2)c[n+]1[O-] | / | / | / | / | / | 14
O=C(COC(=O)CCN1C(=O)c2ccccc2C1=O)Nc1ccccc1[N+](=O)[O-] | 0 | 11* | -38 | 7 | -1 | 0
SMILES | m5-HT2A agonist | HTR5A ag ctr | HTR5A inv ag | OPRM1-OPRD1 inv | MOR-DOR ag | sPLA2-III inh
O=C(NCCN1CCc2ccccc2C1)Nc1ccc([N+](=O)[O-])cc1 | 5 | 0 | 16 | 14 | -3 | 21*
COc1cccc(C(=O)Nc2ccc3c(cc2=O)[C@@H](NC(C)=O)CCc2cc(OC)c(OC)c(OC)c2-3)c1 | 16* | 52* | -194 | -6 | 1 | /
CC(=O)N1c2cc(S(=O)(=O)N3CCN(c4ccccc4F)CC3)c(Br)cc2CC1C (stereo unspecified) | / | / | / | / | / | -9
CCCOc1ccc(C(=O)NNC(=S)NC(=O)c2cc(-c3ccc(Cl)cc3)nc3ccccc23)cc1 | 1 | -22 | 75* | 61* | -11 | 2
CCC[n+]1c2ccccc2cc2ccccc21 | -4 | 0 | 0 | 5 | -1 | 29*
CCN(CC)S(=O)(=O)c1ccc(NC(=O)Nc2cccc(C(F)(F)F)c2)cc1 | -6 | 13* | 13 | -31 | 6 | -42
Cn1c2ccccc2c(=O)c2ccc(NCCc3cccs3)cc21 | 3 | 14* | -19 | -35 | 6 | -9
C[C@H]1[C@@H](OC(=O)NCc2ccc(Cl)c(Cl)c2)CC[C@@]23CCCN2C(=O)CCC[C@@H]13 | / | / | / | / | / | -12
CC(=O)Nc1ccc(-c2csc(Nc3ccc(Cl)cn3)n2)cc1 | -2 | 11* | -28 | -8 | 2 | -14
CCOC(=O)c1ccccc1S(=O)(=O)N1CCN(c2nc(-c3cccs3)nc3ccccc23)CC1 | / | / | / | / | / | -2
O=C(Nc1c(-c2ccc(F)cc2)nc2ncccn12)C1CC1 | / | / | / | / | / | 0
N#CCCN(C(=O)CSc1nc2ccccc2c(=O)[nH]1)c1ccc(F)cc1 | 0 | 10 | 17 | 15 | -4 | 1
CCN(CC)c1ccc(/C=N/N2CCN(Cc3ccc(Cl)cc3)CC2)c(O)c1 | 1 | 13* | -39 | 13 | -2 | 5
C=CCN1C=C2C(=O)C(C)(OC(=O)C3CCCC3)C(=O)C(c3ccccc3)=C2C=C1CCCC(=O)OC (stereo unspecified) | -3 | 12* | 22 | -32 | 6 | 0
O=C(Nc1cccc(C(F)(F)F)c1)c1sc(Cl)nc1C(F)(F)F | -7 | 9.4* | -35 | -18 | 4 | 6
COc1ccc(C2/C(=C(\O)c3ccc4c(c3)OCCO4)C(=O)C(=O)N2CCCn2ccnc2)cc1 (stereo unspecified) | -9 | 11* | -2 | 17 | -3 | -5
O=C([C@@H]1C[C@H]1c1ccccc1)N1CC[C@H]2[C@H](CCCN2Cc2cc(F)cc(F)c2)C1 | / | / | / | / | / | -2
COc1ccc(NC(=O)Nc2ccc3c(c2)C(=O)N([C@H](C)CO)C[C@H](C)[C@@H](CN(C)S(=O)(=O)c2ccccc2)O3)cc1 | 7 | -6 | 15 | 4 | -1 | -40
Cc1ccc2c(c1)N(C(=O)CSc1nncn1C)C(C)(C)c1ssc(=S)c1-2 | -2 | -6 | 18 | 15 | -3 | 24*
CC(C)(C)OC(=O)N1CCC(N[C@@H](Cc2ccccc2)C(=O)NCC(c2ccccc2)c2ccccc2)(C(=O)NC2CCCCC2)CC1 | / | / | / | / | / | -1

Screening results deposited in PubChem BioAssay by The Scripps Research Institute Molecular Screening Center.
